In all, about 310,000 compounds went through this assay and about 14,000 (4.5%) showed an effect of 50% or more. Effects have a minus sign here. This is one part of a sample in which strong results are shown more often than they occur.
The molecules below were run against human ether-à-go-go-related gene (hERG) potassium channel (human, UniProt Q12809) (assay: primary screen, population patch clamp on CHO cells stably expressing hERG; higher = less effect of the substance).
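Also: peak tail current of the secondary pulse compared with the same well before compound.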

Chain of human ether-à-go-go-related gene (hERG) potassium channel (Q12809 whole entry, looked up): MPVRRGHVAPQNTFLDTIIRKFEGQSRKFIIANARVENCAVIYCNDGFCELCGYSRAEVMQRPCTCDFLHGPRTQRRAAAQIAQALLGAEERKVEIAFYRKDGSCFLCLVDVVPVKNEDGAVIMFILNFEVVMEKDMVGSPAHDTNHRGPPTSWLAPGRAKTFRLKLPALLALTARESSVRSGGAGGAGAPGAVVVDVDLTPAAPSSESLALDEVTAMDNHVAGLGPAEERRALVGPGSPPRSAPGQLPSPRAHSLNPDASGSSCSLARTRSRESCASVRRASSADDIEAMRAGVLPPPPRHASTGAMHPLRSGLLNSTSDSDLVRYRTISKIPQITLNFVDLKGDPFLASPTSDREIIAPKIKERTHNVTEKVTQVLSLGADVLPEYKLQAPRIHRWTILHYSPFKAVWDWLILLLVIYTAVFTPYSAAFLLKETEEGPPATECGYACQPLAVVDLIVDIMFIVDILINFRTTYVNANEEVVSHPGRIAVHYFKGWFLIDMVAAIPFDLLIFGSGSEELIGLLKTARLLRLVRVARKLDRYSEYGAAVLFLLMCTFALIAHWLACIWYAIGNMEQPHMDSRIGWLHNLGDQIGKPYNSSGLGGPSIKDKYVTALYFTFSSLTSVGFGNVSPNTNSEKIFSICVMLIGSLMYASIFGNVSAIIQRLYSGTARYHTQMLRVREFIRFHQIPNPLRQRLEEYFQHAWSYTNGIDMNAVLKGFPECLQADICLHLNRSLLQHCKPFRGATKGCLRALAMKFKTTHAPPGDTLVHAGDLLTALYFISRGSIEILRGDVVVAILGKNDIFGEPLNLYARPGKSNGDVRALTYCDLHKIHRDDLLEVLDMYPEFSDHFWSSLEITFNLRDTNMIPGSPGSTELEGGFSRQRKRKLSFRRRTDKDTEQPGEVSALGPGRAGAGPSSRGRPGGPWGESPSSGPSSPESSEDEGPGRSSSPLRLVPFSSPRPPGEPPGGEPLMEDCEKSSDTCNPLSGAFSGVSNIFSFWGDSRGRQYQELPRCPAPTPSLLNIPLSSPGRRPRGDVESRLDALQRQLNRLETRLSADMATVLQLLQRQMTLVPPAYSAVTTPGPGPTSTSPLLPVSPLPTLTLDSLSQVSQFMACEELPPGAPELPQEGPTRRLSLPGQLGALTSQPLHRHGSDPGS

| Structure (SMILES) | hERG current change (%, negative = inhibition) at 10uM [%] |
| --- | --- |
| CC(CC(=O)N1CCN(c2ccccc2)CC1)S(=O)(=O)c1ccc2c(c1)NC(=O)CO2 (centres unmarked) | -20.1 |
| CN(C)C(CNC(=O)c1ccccc1C(F)(F)F)c1ccco1 (centres unmarked) | 7.83 |
| CC(Oc1ccccc1)C(=O)N1CCC2(CC1)Oc1ccc(Cl)cc1C(=O)C21CC(c2ccccc2)=NO1 (centres unmarked) | 7.46 |
| Cc1cc(C)c(NC(=O)Nc2ccccc2)c(C)n1 | 23.4 |
| Br.CCn1c(=N)n(CC(=O)c2ccc(Cl)c(Cl)c2)c2ccccc21 | -51.4 |
| Cn1c(=O)[nH]c(=O)c2c1nc(SCCN1CCCCC1)n2Cc1ccccc1 | -78.9 |
| Cc1c(CCOC(=O)C2C3CC4CC(C3)CC2C4)sc[n+]1CC(=O)c1ccc(Br)cc1.[Br-] (centres unmarked) | -31.4 |
| CC(C(=O)NCc1ccc2c(c1)OCO2)N1c2cccc3cccc(c23)S1(=O)=O (centres unmarked) | -22.7 |
| COc1ccccc1CN1CCN(C(=O)c2cccc3ccccc23)CC1 | 3.48 |
| Cc1cc(C)nc(NC(=O)c2ccc(C)c(C)c2)n1 | 18 |
| CCN1CCC(Nc2ccnc3cc(Cl)ccc23)CC1 | -40.5 |
| COc1cc(C(c2c(C)[nH][nH]c2=O)c2c(C)[nH][nH]c2=O)ccc1OC(=O)c1cccc([N+](=O)[O-])c1 | 10.4 |
| COc1ccc(CCC(=O)Nc2cc(S(=O)(=O)N3CCOCC3)ccc2OC(C)C)cc1 | -34.8 |
| O=C(CC(c1ccccc1)c1cc(Cl)ccc1O)N1CCOCC1 (centres unmarked) | -15.1 |
| Br.O=C(CN1CCCCC1)c1cccc(Br)c1 | 7.58 |
| COc1cc(CCC(C)NCc2ccccc2)ccc1O (centres unmarked) | -3.87 |
| O=C(NCc1cccs1)C1CCN(S(=O)(=O)c2cccc([N+](=O)[O-])c2)CC1 | -15.7 |
| CN(C)S(=O)(=O)c1ccc(C(=O)NCC(=O)N/N=C/c2ccccc2Cl)cc1 | 5.43 |
| CN(Cc1ccccc1)C(=O)c1ccc(Cl)c([N+](=O)[O-])c1 | -53.5 |
| Cc1sc2nc(CN3CCCCC3)nc(Cl)c2c1C | -24.5 |
| Cc1cccc(NC(=O)COC(=O)Cc2cccc(C(F)(F)F)c2)c1C | 22.8 |
| COc1ccc(NC(=S)NCCc2ccc(F)cc2)c(OC)c1 | -19.4 |

| Structure (SMILES) | hERG current change (%, negative = inhibition) at 10uM [%] |
| --- | --- |
| COc1ccccc1C(=O)NCCC(=O)NCC(c1ccccc1OC)N1CCCC1 (centres unmarked) | 29.8 |
| O=C(Nc1cccc(-c2nc3ccccc3s2)c1)c1cccs1 | -53.1 |
| Cc1cc(OCCCn2ccnc2)cc(C(C)C)c1 | -14.4 |
| Cc1ccc(-c2nnc3sc(-c4ccncc4)nn23)cc1 | -41.4 |
| Cc1ccc(OCCOC(=O)c2nc3nccc(C)n3n2)cc1 | -18.4 |
| Cc1cc(C)nc(/N=C(\N)Nc2ccc3c(c2)OCCO3)n1 | 6.67 |
| Cc1c(C(=O)NNC(=O)c2csc(N3CCOCC3)n2)oc2ccccc12 | -38.7 |
| COC(=O)C1=C(C)N=C2SCCC(=O)N2C1c1cccs1 (centres unmarked) | 10.4 |
| COc1cc(NC(=O)CN2C(=O)NC(c3ccccc3)(c3ccccc3)C2=O)cc(OC)c1 | 5.79 |
| O=C(C1CC(=O)N(c2ccc(F)cc2)C1)N1CCC(c2nc3ccccc3[nH]2)CC1 (centres unmarked) | -63.8 |
| CCCC1C(C(=O)OCC)=C(C)NC(C)=C1C(=O)OCC | 10.7 |
| CCOc1ccc(N2C(=O)CC(NCCc3ccc(S(N)(=O)=O)cc3)C2=O)cc1 (centres unmarked) | -22 |
| Nc1ccccc1NC(=O)NC(=O)c1ccccc1 | 12.5 |
| O=C(O)c1cc2cc(F)ccc2[nH]1 | 16.2 |
| C=CCNC(=S)Nc1ccccc1 | -8.73 |
| CCN(Cc1ccncc1)C(=O)c1cc(COc2c(C)cccc2C)on1 | -75.3 |
| COc1cccc(CN2CCNC(=O)C2CC(=O)N(C)CCC2CCOCC2)c1 (centres unmarked) | 8.75 |
| O=C(CCCN1C(=O)c2ccccc2C1=O)NCCc1ccc(OC(F)F)cc1 | -65.3 |
| Cc1nn(-c2ccc(N3CCCCC3)nn2)c(C)c1CCC(=O)Nc1cccc(F)c1 | -19 |
| CCn1c(CN2CCN(C(=O)c3ccco3)CC2)nc2c1c(=O)n(C)c(=O)n2C | -16.4 |
| C=CCC(=O)N(CC)CC1CCCN(CCc2cccc(F)c2)C1 (centres unmarked) | -54.2 |
| CCC1(c2ccc(F)cc2)NC(=O)N(CC(=O)N2c3ccccc3CC2C)C1=O (centres unmarked) | -12.9 |

| Structure (SMILES) | hERG current change (%, negative = inhibition) at 10uM [%] |
| --- | --- |
| CN(C)CCCNc1ccc(-c2cc(Nc3cccc(Cl)c3)ncn2)cn1 | -58.4 |
| Cn1nc(C(=O)Nc2cccc(C(=O)NC3CC3)c2)c2ccccc2c1=O | -35.3 |
| Cc1nc(C)c(C(=O)N2CCCC(C(=O)c3ccc(Cl)cc3C)C2)s1 (centres unmarked) | -23 |
| O=[N+]([O-])c1ccc(N2CCCC2)c2ncccc12 | 8.6 |
| O=C(Nc1ccccc1N1CCOCC1)c1ccc(S(=O)(=O)NCc2ccco2)cc1 | -15.7 |
| CCC(c1nnc(SCC(=O)Nc2ccc(C(C)=O)cc2)n1C1CCCCC1)N(C)C (centres unmarked) | -9.96 |
| N#CCCN1CCN(C(=S)c2ccc(-c3ccc(Cl)cc3)o2)CC1 | -55.8 |
| Cc1cc(C)cc(C(=O)NC(CC(N)=O)c2ccc(NC3CCCCCCC3)c([N+](=O)[O-])c2)c1 (centres unmarked) | 1.06 |
| COc1cccc(C2=CC(=O)C[C@H](c3ccc(Cl)cc3)C2)c1 | 15.4 |
| NC(=O)c1nsc(C(=O)N(c2cccc(F)c2)C(C(=O)NCc2ccccc2)c2ccc(O)cc2)c1N (centres unmarked) | -22.4 |
| O=C(NCC1OCCCN1S(=O)(=O)c1ccc(F)cc1)C(=O)NC1CCCC1 (centres unmarked) | -15.8 |
| O=C(NC1CCCC1)C(c1ccncc1)N(Cc1ccccc1)C(=O)Cc1cccs1 (centres unmarked) | -14.1 |
| O=C(NCc1ccco1)/C(=C/C=C\c1ccccc1)NC(=O)c1ccc(Br)o1 | -59.6 |
| Cc1ccc(S(=O)(=O)N(Cc2cccc(Cl)c2)C(=O)N2CCN(C)CC2)cc1 | 9.85 |
| CCOC(=O)c1ccc(NC(=O)C2CCCN(S(=O)(=O)c3ccc(F)cc3)C2)cc1 (centres unmarked) | -15.1 |
| O=C(c1ccccc1)N1CCN(c2ccc(N3CCOCC3)nn2)CC1 | -1.73 |
| O=C(CN1CCN(Cc2ccc(Cl)cc2)CC1)N/N=C/c1ccncc1 | -80.1 |
| Cc1ccc(-n2nc3ccc(NC(=O)/C=C/c4ccco4)cc3n2)cc1 | 7.32 |
| C[C@@H](NCCc1ccc(O)cc1)[C@@H](O)c1ccc(O)cc1.Cl | -11.5 |
| O=S(=O)(NN=C1CCCCCCC1)c1ccc(Br)cc1 | 4.3 |
| COc1ccc(C(=O)c2c3ccc(C(F)(F)F)cc3[n+]([O-])n2CCCC(N)=O)cc1 | -51.6 |
| CCN1CCN(c2ccc(S(=O)(=O)N3CCCCC3)cc2NC(=O)/C=C/c2cccc(OC)c2OC)CC1 | -18.9 |

| Structure (SMILES) | hERG current change (%, negative = inhibition) at 10uM [%] |
| --- | --- |
| Cc1ccc(NC2CC(=O)N(c3ccc(C)cc3)C2=O)cc1 (centres unmarked) | -0.727 |
| COc1ccc(C(=O)N2N=C(c3ccc(NS(C)(=O)=O)cc3)CC2c2cccs2)cc1 (centres unmarked) | -10.6 |
| CCOc1ncccc1C(=O)OCC(=O)Nc1ccc2c(c1)OCO2 | 12.6 |
| COc1cccc(C2=NOC(C(=O)N3CCN(C(=O)c4ccco4)CC3)C2)c1 (centres unmarked) | -40.1 |
| COc1cc(CCC(=O)N2CCN(c3ccc([N+](=O)[O-])cc3)CC2)cc(OC)c1OC | -78.4 |
| CCN(CC)CC(=O)Nc1ccc(C)cc1C(=O)c1ccccc1 | -19.5 |
| Cc1ccc(N2CC(C(=O)NCc3ccccn3)CC2=O)cc1 (centres unmarked) | 5.36 |
| Cc1ccc(-c2nc3c(c(=O)c4ccccc4n3C)c(=O)n2Cc2ccco2)cc1 | 2.18 |
| CC(=O)Nc1ccc(Oc2cc(C#N)c(C#N)cc2N2CCOCC2)cc1 | -16.9 |
| Cn1c(=O)c2c(nc(CN3CCN(c4cccc(Cl)c4)CC3)n2CCc2ccccc2)n(C)c1=O | -20.1 |
| COc1ccc(-c2nc(Cn3c(SCc4ccc(C)cc4)nc4ccncc43)c(C)o2)cc1OC | -52 |
| COc1cc(/C=C2/C(=N)N3N=C(CC(=O)N4CCOCC4)SC3=NC2=O)ccc1OC(C)c1ccccc1 (centres unmarked) | 11.7 |
| COc1ccc(OC)c(CCNC(=O)C(C)n2nc(C)c3c(C)n(-c4ccc(C)cc4)nc3c2=O)c1 (centres unmarked) | -53.2 |
| O=C(O)c1cccc(CSc2nnc(-c3ccc(Cl)cc3)o2)c1 | 12.5 |
| O=c1c(C(c2nnnn2C2CCCCC2)N2CCCCC2)coc2ccc(Cl)cc12 (centres unmarked) | 0.931 |
| O=C(COc1ccc(C(=O)c2ccccc2)cc1)NCc1ccc(F)cc1 | -6.64 |
| Cc1cccc(N(Cc2cc3ccc(C)cc3[nH]c2=O)C(=O)c2ccco2)c1 | -8.8 |
| Cc1cccc(N2CC(O)(c3cccs3)[N+]3=C2CCCC3)c1.[Br-] (centres unmarked) | -12.3 |
| COc1ccccc1N(C(=O)CCl)c1cn(C(C)=O)c2ccccc12 | -10.6 |
| C=CCn1c(SCC(=O)NCC2CCCO2)nc2scc(-c3ccccc3)c2c1=O (centres unmarked) | -15.1 |
